Inconclusive results are not listed. Active and inactive are the calls of the source. Unless noted, the call rests on the fitted dose curve; in most records, active means well fitted curve in the direction sought with a large enough effect in the repeat runs; inconclusive means weak or mixed curves; inactive means no such curve, though single readings can be large; an effect the other way counts as inactive or inconclusive.
What was measured:
[1] = qHTS assay to identify small molecule agonists of the peroxisome proliferator-activated receptor delta (PPARd) signaling pathway - cell viability counter screen (AID 743211); further: on the % scale 0 is the no-effect control and ±100 the full control effect; nearly all actives have a fitted effect of over 55% in size
Method in brief: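 PPARd-bla HEK293H cells (UAS-beta-lactamase reporter) were treated with compounds for 17 h at 37 C. Viability was then read in the same wells by CellTiter-Glo luminescence after 30 min at room temperature.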

[2] = target: Peroxisome proliferator-activated receptor delta (Homo sapiens) (UniProt Q03181); assay: qHTS assay to identify small molecule agonists of the peroxisome proliferator-activated receptor delta (PPARd) signaling pathway (AID 743212; calls by dose curve; further: on the % scale 0 is the no-effect control and ±100 the full control effect)
Peroxisome proliferator-activated receptor delta (Homo sapiens), sequence (Q03181 whole entry, looked up): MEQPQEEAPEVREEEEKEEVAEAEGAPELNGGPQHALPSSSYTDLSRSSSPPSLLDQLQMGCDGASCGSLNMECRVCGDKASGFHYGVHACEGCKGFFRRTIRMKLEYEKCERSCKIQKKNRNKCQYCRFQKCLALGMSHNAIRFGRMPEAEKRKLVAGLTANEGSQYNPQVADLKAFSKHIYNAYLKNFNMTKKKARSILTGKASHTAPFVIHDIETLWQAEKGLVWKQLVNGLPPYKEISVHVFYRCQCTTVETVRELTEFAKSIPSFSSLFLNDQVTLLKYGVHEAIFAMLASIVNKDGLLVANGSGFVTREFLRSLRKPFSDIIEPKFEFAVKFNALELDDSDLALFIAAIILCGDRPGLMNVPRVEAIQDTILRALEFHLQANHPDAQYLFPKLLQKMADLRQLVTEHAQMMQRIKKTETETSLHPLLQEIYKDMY
Method in brief: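 HEK293H UAS-bla reporter cells, human PPARd system; compounds delivered in DMSO after 5 h plating, then at 37 C. Beta-lactamase FRET read, 2 h RT substrate step.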

[3] = qHTS assay to identify small molecule antagonists of the peroxisome proliferator-activated receptor delta (PPARd) signaling pathway - cell viability counter screen (AID 743213); further: on the % scale 0 is the no-effect control and ±100 the full control effect; nearly all actives have a fitted effect of over 50% in size
Method in brief: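 Same-well viability: cells pre-incubated 5 h, dosed with compound plus 300 nM L165041, kept 17 h at 37 C, FRET substrate 2 h RT, then CellTiter-Glo 30 min RT and luminescence.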

[4] = target: Peroxisome proliferator-activated receptor delta (Homo sapiens) (UniProt Q03181); assay: qHTS assay to identify small molecule antagonists of the peroxisome proliferator-activated receptor delta (PPARd) signaling pathway (AID 743215; active means well fitted inhibition curve with a large enough effect in the signal ratio in the repeat runs, not every such curve was filed as active; the % refers to the signal ratio;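 further: cells stimulated with agonist L165041 at 300 nM final during compound exposure; series mostly up to about 62 µM; on the % scale 0 is the no-effect control and ±100 the full control effect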)
Method in brief: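 Antagonist-mode beta-lactamase reporter screen: HEK293H cells with UAS-bla under PPARd control, stimulated by 300 nM L165041 (final) alongside test compound for 17 h at 37 C, then FRET fluorescence after 2 h substrate incubation.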

[5] = target: Bile acid receptor (Homo sapiens) (UniProt Q96RI1); assay: qHTS assay to identify small molecule antagonists of the farnesoid-X-receptor (FXR) signaling pathway (AID 743217; active means well fitted inhibition curve with a large enough effect in the signal ratio in the repeat runs, not every such curve was filed as active; the % refers to the signal ratio; further: on the % scale 0 is the no-effect control and ±100 the full control effect)
Bile acid receptor (Homo sapiens), sequence (Q96RI1 whole entry, looked up): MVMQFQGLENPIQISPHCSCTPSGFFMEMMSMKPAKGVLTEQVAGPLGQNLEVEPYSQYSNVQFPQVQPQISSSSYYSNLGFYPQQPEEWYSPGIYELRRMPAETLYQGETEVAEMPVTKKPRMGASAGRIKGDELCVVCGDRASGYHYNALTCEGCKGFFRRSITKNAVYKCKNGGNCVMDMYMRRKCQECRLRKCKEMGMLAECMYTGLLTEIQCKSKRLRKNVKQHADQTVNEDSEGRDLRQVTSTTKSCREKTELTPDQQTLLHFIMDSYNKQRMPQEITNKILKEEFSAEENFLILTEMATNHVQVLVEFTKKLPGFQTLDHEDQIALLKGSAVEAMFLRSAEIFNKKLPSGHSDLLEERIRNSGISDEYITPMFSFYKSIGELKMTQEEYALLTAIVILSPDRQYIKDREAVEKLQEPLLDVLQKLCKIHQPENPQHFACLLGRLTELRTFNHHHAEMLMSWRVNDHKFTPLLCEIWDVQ
Method in brief: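 Beta-lactamase reporter under UAS control in HEK 293T cells; compound exposure 16 h at 37 °C in the presence of chenodeoxycholic acid (50 uM final); signal from B/G FRET substrate after 2 h at room temperature.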

[6] = qHTS assay to identify small molecule agonists of the farnesoid-X-receptor (FXR) signaling pathway - cell viability counter screen (AID 743218); further: on the % scale 0 is the no-effect control and ±100 the full control effect; nearly all actives have a fitted effect of over 45% in size
Method in brief: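 In GeneBLAzer FXR-UAS-bla HEK 293T cells, compounds act for 16 h at 37 C. Cell viability is then scored in the reporter wells by CellTiter-Glo, 30 min at RT, luminescence.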

[7] = target: Bile acid receptor (Homo sapiens) (UniProt Q96RI1); assay: qHTS assay to identify small molecule agonists of the farnesoid-X-receptor (FXR) signaling pathway (AID 743220; active means well fitted activation curve with a large enough effect in the signal ratio in the repeat runs, not every such curve was filed as active; the % refers to the signal ratio; further: on the % scale 0 is the no-effect control and ±100 the full control effect)
Method in brief: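 Beta-lactamase reporter under UAS control in GeneBLAzer FXR HEK 293T cells (5000/well) measured with LiveBLAzer FRET substrate after 2 h at room temperature. Compound exposure lasted 16 h at 37C.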

[8] = qHTS assay to identify small molecule antagonists of the farnesoid-X-receptor (FXR) signaling pathway - cell viability counter screen (AID 743221; active means well fitted cell-killing curve with a large enough effect in the repeat runs, not every such curve was filed as active; further: on the % scale 0 is the no-effect control and ±100 the full control effect; nearly all actives have a fitted effect of over 50% in size)
Method in brief: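 FXR-UAS-bla HEK 293T cells were treated with test compounds plus chenodeoxycholic acid (50 uM final) for 16 h at 37 C. Cell viability in the same wells was then read as CellTiter-Glo luminescence after 30 min at room temperature.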

[9] = target: Vitamin D3 receptor (Homo sapiens) (UniProt P11473); assay: qHTS assay to identify small molecule agonists of the vitamin D receptor (VDR) signaling pathway (AID 743222; calls by dose curve; further: on the % scale 0 is the no-effect control and ±100 the full control effect)
Vitamin D3 receptor (Homo sapiens), sequence (P11473 whole entry, looked up): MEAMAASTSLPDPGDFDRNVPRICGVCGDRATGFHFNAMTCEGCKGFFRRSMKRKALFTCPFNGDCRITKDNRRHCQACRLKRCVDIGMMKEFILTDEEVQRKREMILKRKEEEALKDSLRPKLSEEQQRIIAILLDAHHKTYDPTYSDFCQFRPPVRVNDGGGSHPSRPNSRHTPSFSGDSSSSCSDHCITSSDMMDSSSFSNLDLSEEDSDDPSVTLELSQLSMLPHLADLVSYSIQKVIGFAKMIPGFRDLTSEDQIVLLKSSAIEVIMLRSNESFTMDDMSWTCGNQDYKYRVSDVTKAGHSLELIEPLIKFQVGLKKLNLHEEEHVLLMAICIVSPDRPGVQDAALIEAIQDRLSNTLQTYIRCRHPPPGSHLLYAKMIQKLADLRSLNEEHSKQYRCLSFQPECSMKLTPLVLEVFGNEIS
Method in brief: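 Agonist activity measured in VDR-bla reporter cells. Exposure 16 h, 37C, 5% CO2; detection by B/G FRET substrate, 2 h RT.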

[10] = target: Vitamin D3 receptor (Homo sapiens) (UniProt P11473); assay: qHTS assay to identify small molecule antagonists of the vitamin D receptor (VDR) signaling pathway (AID 743223; active means well fitted inhibition curve with a large enough effect in the signal ratio in the repeat runs, not every such curve was filed as active; the % refers to the signal ratio; further: on the % scale 0 is the no-effect control and ±100 the full control effect)
Method in brief: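 VDR-bla cells were plated, incubated 4 h at 37C, then given compound and 1alpha,25-dihydroxyvitamin D3 (3 nM final). After 16 h at 37C, LiveBLAzer B/G FRET substrate was added for 2 h at room temperature and fluorescence read.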

[11] = qHTS assay to identify small molecule antagonists of the vitamin D receptor (VDR) signaling pathway - cell viability counter screen (AID 743225); further: on the % scale 0 is the no-effect control and ±100 the full control effect; nearly all actives have a fitted effect of over 50% in size
Method in brief: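 VDR-bla HEK 293T cells, 4 h pre-incubation at 37C, then compound plus 1-alpha,25-dihydroxyvitamin D3 (3 nM final) for 16 h. After the beta-lactamase FRET read, CellTiter-Glo was added to the same wells; luminescence after 30 min at room temperature.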

[12] = qHTS assay to identify small molecule agonists of the NFkB signaling pathway (AID 1159509; active means well fitted curve in the direction sought with a large enough effect in the signal ratio in the repeat runs, not every such curve was filed as active; the % refers to the signal ratio)
Method in brief: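 After overnight attachment, reporter cells received test compounds, DMSO or positive controls and were incubated 5 hr at 37 C. FRET substrate was then added for 1.5 hr at room temperature before dual-emission fluorescence reading.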

[13] = qHTS assay to identify small molecule agonists of the NFkB signaling pathway - cell viability counter screen (AID 1159515; calls by dose curve; further: series mostly up to about 61 µM; on the % scale 0 is the no-effect control and ±100 the full control effect; nearly all actives have a fitted effect of over 55% in size)
Method in brief: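 Viability in NFkB-bla ME-180 cells was measured by CellTiter-Glo luminescence, 30 min room temperature, in wells already treated 5 hr with compounds and read for reporter FRET.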

[14] = qHTS assay to identify small molecule agonists of the endoplasmic reticulum stress response signaling pathway (AID 1159516; active means well fitted activation curve with a large enough effect in the signal ratio in the repeat runs, not every such curve was filed as active; the % refers to the signal ratio; further: on the % scale 0 is the no-effect control and ±100 the full control effect)
Method in brief: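 ER stress element reporter (bla) in HeLa. 1,500 cells/well, overnight attachment; 5 hr compound; 2 hr RT substrate; dual-emission fluorescence.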

[15] = qHTS assay to identify small molecule antagonists of the retinoid-related orphan receptor gamma (ROR-gamma) signaling pathway - cell viability counter screen (AID 1159520); further: on the % scale 0 is the no-effect control and ±100 the full control effect; nearly all actives have a fitted effect of over 50% in size
Method in brief: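 Cytotoxicity was read from cellular ATP (CellTiter-Glo luminescence) after 16 hr at 37 C with 1 uM doxycycline induction. The inducer was added 2 hr after compound transfer to Tet-on ROR gamma CHO cells.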

[16] = target: Nuclear receptor ROR-gamma (Homo sapiens) (UniProt P51449); assay: qHTS assay to identify small molecule antagonists of the retinoid-related orphan receptor gamma (ROR-gamma) signaling pathway (AID 1159521)
Method in brief: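 Tet-on RORγ CHO cells carrying a ROR response element–luciferase reporter were pretreated with compounds for 2 h, then induced with 1 uM (final) doxycycline hyclate for 16 h at 37 C. Antagonism was read as decreased ONE-Glo luminescence.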

[17] = qHTS assay to identify small molecule agonists of the AP-1 signaling pathway - cell viability counter screen (AID 1159525; calls by dose curve; further: nearly all actives have a fitted effect of over 55% in size)
Method in brief: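 Luminescent ATP readout (Cell Titer Glo, 30 min RT), normalised to DMSO and tetra n-octyl ammonium bromide controls. Cells were ME-180 AP-1-bla in 0.5% dialyzed FBS Opti-MEM, with a 5 h, 37 °C compound exposure.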

[18] = qHTS assay to identify small molecule agonists of the vitamin D receptor (VDR) signaling pathway - cell viability counter screen (AID 743224)
Method in brief: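 VDR-bla cell line, quantitative HTS format; 16 h compound incubation (37C, 5% CO2); ATP-based CellTiter-Glo luminescence measured in the reporter assay wells.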

[19] = qHTS assay to identify small molecule agonists of the AP-1 signaling pathway (AID 1159526; calls by dose curve; further: on the % scale 0 is the no-effect control and ±100 the full control effect)

CC(C)(C)C(O)/C=C/c1ccc2c(c1)OCO2 (stereo not drawn)
inactive: Potency [1] | outcome [2] | Potency [3] | Potency [4] | outcome [5] | Potency [6] | Potency [7] | Potency [8] | outcome [9] | outcome [10] | Potency [11] | outcome [12] | Potency [13] | Potency [14] | Potency [15] | Potency [16] | Potency [17]

CCCCCCCCCCCCCOC(=O)CCSCCC(=O)OCCCCCCCCCCCCC
inactive: Potency [1] | outcome [2] | Potency [3] | Potency [4] | outcome [5] | Potency [6] | Potency [7] | Potency [8] | outcome [9] | outcome [10] | Potency [18] | Potency [11] | outcome [12] | Potency [13] | Potency [14] | activity, negative = cytotoxicity [15] 0.433% [at 19 µM] | activity change, negative = inhibition [16] -3.96% [at 19 µM] | viability change, negative = cytotoxic [17] -10.6% [at 15.8 µM] | activation [19] -14.2% [at 15.8 µM]

O=P(O)(O)Oc1ccccc1
inactive: Potency [1] | Potency [3] | outcome [5] | Potency [6] | Potency [7] | Potency [8] | outcome [9] | Potency [11] | outcome [12] | Potency [13] | Potency [14] | Potency [15] | Potency [16] | Potency [17] | outcome [19]

Cc1cccc2sc(N)nc12
inactive: Potency [1] | outcome [2] | Potency [3] | Potency [4] | Potency [6] | Potency [8] | outcome [9] | Potency [11] | outcome [12] | Potency [13] | Potency [14] | Potency [15] | Potency [16] | Potency [17] | outcome [19]

COc1ccc(-c2cc(=S)ss2)cc1
inactive: Potency [1] | Potency [3] | Potency [6] | Potency [8] | Potency [18] | Potency [11] | outcome [12] | Potency [13] | Potency [14] | Potency [15] | Potency [16] | Potency [17]

CCc1ccc(C)cc1
inactive: Potency [1] | outcome [2] | Potency [3] | Potency [4] | outcome [5] | Potency [6] | Potency [7] | Potency [8] | outcome [9] | outcome [10] | Potency [18] | Potency [11] | outcome [12] | Potency [13] | Potency [14] | Potency [15] | Potency [16] | Potency [17] | outcome [19]

CCN(CC)CCOC(=O)C(c1ccccc1)c1ccccc1
inactive: Potency [1] | outcome [2] | Potency [4] | outcome [5] | Potency [6] | Potency [7] | Potency [8] | outcome [9] | Potency [18] | Potency [11] | outcome [12] | Potency [13] | Potency [14] | Potency [15] | Potency [16] | Potency [17] | outcome [19]

CCCCCCC(CO)CCCC (stereo not drawn)
inactive: Potency [1] | outcome [2] | Potency [3] | Potency [4] | Potency [8] | outcome [9] | Potency [18] | Potency [11] | outcome [12] | Potency [13] | Potency [14] | Potency [15] | Potency [16] | Potency [17]
